The values below come from PubChem BioAssay (EPA / NIEHS).

The target in experiment [1] is Cellular tumor antigen p53 (Homo sapiens) (UniProt P04637). Kind of experiment: TOX21_p53_BLA_p2_ratio: Tox21 HCT-116 p53 Agonism Beta-lactamase Assay, Ratio, Phase 2 (AID 2283592). An outline of the steps:
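Cleaved-to-uncleaved substrate ratio (460 vs 530 nm) measured in HCT116 cells with an inducible beta-lactamase reporter linked to p53 activity. Compounds incubated 16 h at 37C before 2 h room-temperature CCF4-AM loading.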

Experiment [2] can be described thus: TOX21_p53_BLA_p3_viability: Viability Assessment in the Tox21 HCT-116 p53 Agonism Beta-lactamase Assay, Phase 3 (AID 2283593).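 Note: cells exposed to compound for 16 h before reading.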 The method in brief: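 HCT116 cells, 4000/well, dosed 5 h after plating by pin transfer (217-fold dilution from DMSO stock) and incubated 16 h at 37C, 5% CO2. Viability read as ATP luminescence with CellTiter-Glo after 30 min at room temperature.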

Experiment [3] has as its target Cellular tumor antigen p53 (Homo sapiens) (UniProt P04637). Kind of experiment: TOX21_p53_BLA_p3_ratio: Tox21 HCT-116 p53 Agonism Beta-lactamase Assay, Ratio, Phase 3 (AID 2283596). The method in brief: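 Cells were seeded at 4000/well, rested 5 h at 37C, then dosed with DMSO compound solutions (217-fold dilution) for 16 h. CCF4-AM substrate was loaded for 2 h at room temperature, and the 460/530 nm emission ratio was fitted for gain of signal versus DMSO.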

Experiment [4] has the same target. In words: TOX21_p53_BLA_p5_ratio: Tox21 HCT-116 p53 Agonism Beta-lactamase Assay, Ratio, Phase 5 (AID 2283599). The method in brief: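 HCT-116 p53-bla cells (4000/well) plated 5 h, dosed with compound (217-fold DMSO dilution) for 16 h at 37 C; CCF4-AM substrate 2 h at room temperature. Activity is the 460/530 nm emission ratio (405 nm excitation), fitted in gain-of-signal direction versus DMSO.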

Experiment [5] is described as follows: TOX21_p53_BLA_p5_viability: Viability Assessment in the Tox21 HCT-116 p53 Agonism Beta-lactamase Assay, Phase 5 (AID 2283600). An outline of the steps:
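Viability is taken from cellular ATP content, measured by luciferase luminescence in the same wells after the beta-lactamase ratio read. Cells are seeded at 4000 per well and exposed to DMSO-dissolved compounds, diluted 217-fold, for 16 h.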

Experiment [6] addresses Cellular tumor antigen p53 (Homo sapiens) (UniProt P04637). In words: TOX21_p53_BLA_p4_ratio: Tox21 HCT-116 p53 Agonism Beta-lactamase Assay, Ratio, Phase 4 (AID 2283601). The method in brief: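 HCT-116 p53 beta-lactamase reporter cells (4000/well) preincubated 5 h, then compound (217-fold dilution of DMSO stock) for 16 h at 37C. CCF4-AM substrate added 2 h at room temperature; 460/530 nm emission ratio fitted upward versus DMSO.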

For experiment [7], the target named is THRA (gene 7067) (UniProt P10827). In words: TOX21_TRA_COA_Antagonist_Followup_ratio: Tox21 Thyroid Hormone Receptor alpha Antagonism through Coactivator Recruitment Follow-Up Assay, Ratio (AID 2283953). An outline of the steps: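 We measured antagonism of T3-type coactivator recruitment using a TR-FRET ratio (emission 520 and 495 nm) between a Tb-labelled anti-GST antibody on TRα LBD (2.5 nM) and SRC-2 peptide (200 nM). Activity was scaled between DMSO and T3 wells.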

Experiment [8] has as its target THRB (gene 7068) (UniProt P10828). In words: TOX21_TRB_BLA_Antagonist_Followup_ratio: Tox21 Thyroid Hormone Receptor beta Antagonism Beta-lactamase (BLA) Follow-Up Assay, Ratio (AID 2283958). An outline of the steps:
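Using charcoal-stripped 2% FBS medium, human TRβ-LBD/GAL4 reporter HEK293T cells received test compounds for 18 h. The endpoint is the cleaved-to-uncleaved substrate ratio (460/530 nm).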

Experiment [9] in a line: TOX21_TRB_BLA_Antagonist_Followup_viability: Viability Assessment in the Tox21 Thyroid Hormone Receptor beta Antagonism Beta-lactamase (BLA) Follow-Up Assay (AID 2283961). The method in brief:
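Cytotoxicity is measured in parallel with the antagonist-mode TRβ beta-lactamase screen, using ATP-coupled luciferase luminescence. Engineered HEK293T cells are treated for 18 h with 11-point compound series in triplicate.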

Experiment [10] has as its target Retinoic acid receptor RXR-alpha (Homo sapiens) (UniProt P19793). In words: TOX21_TR_RXR_BLA_Antagonist_Followup_ratio: Tox21 Thyroid Hormone Receptor beta Retinoid X Receptor alpha (RXRa) Antagonism Beta-lactamase (BLA) Follow-Up Assay, Ratio (AID 2283972). An outline of the steps: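 Antagonist mode used GAL4 UAS-driven beta-lactamase in HEK293T cells expressing RXRa, treated for 16 h with compound concentration series. Activity was taken from the blue/green (460:530 nm) ratio of cleaved to uncleaved substrate.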

The nature of experiment [11]: TOX21_TR_RXR_BLA_Antagonist_Followup_viability: Viability Assessment in the Tox21 Thyroid Hormone Receptor beta Retinoid X Receptor alpha (RXRa) Antagonism Beta-lactamase (BLA) Follow-Up Assay (AID 2283979). An outline of the steps:
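RXRa-bla HEK293T cells (2,500/well, phenol red-free DMEM, 2% charcoal-stripped FBS) were attached 5 h, then exposed to compounds at 11 concentrations in triplicate for 16 h at 37C. Viability measured by CellTiter-Glo ATP luminescence, bidirectional fitting versus DMSO.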

Results filed as inconclusive are left out. The source made the active and inactive calls. Rule for the calls: active = hit-call score of the fitted dose curve at least 0.9, where 1 is the maximum; inconclusive = response in the unintended direction; inactive = score below 0.9.

Chain of Cellular tumor antigen p53 (Homo sapiens) (P04637 whole entry, looked up): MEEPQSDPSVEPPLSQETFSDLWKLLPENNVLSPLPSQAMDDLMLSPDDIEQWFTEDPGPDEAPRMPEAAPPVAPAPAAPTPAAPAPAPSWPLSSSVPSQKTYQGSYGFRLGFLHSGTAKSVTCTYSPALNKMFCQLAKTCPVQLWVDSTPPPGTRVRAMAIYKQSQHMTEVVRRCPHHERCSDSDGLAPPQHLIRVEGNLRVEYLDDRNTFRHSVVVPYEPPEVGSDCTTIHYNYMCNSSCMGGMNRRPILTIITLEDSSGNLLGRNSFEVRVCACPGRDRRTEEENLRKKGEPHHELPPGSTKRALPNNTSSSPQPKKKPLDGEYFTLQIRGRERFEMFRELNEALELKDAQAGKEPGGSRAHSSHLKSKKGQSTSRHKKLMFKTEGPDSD
Chain of Retinoic acid receptor RXR-alpha (Homo sapiens) (P19793 whole entry, looked up, the tested form may be a part): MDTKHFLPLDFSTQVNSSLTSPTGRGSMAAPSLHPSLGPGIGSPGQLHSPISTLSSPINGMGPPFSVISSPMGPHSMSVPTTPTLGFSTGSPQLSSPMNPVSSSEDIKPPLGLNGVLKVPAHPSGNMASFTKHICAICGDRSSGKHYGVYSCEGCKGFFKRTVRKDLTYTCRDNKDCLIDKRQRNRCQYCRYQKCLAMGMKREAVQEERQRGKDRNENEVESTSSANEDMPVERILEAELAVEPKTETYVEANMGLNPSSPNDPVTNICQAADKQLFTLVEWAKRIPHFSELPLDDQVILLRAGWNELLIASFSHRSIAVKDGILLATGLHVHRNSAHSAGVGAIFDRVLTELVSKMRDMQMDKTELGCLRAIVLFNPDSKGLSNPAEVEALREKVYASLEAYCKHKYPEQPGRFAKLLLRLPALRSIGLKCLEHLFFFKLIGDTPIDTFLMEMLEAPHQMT
Chain of THRA (gene 7067) (P10827 whole entry, looked up, the tested form may be a part): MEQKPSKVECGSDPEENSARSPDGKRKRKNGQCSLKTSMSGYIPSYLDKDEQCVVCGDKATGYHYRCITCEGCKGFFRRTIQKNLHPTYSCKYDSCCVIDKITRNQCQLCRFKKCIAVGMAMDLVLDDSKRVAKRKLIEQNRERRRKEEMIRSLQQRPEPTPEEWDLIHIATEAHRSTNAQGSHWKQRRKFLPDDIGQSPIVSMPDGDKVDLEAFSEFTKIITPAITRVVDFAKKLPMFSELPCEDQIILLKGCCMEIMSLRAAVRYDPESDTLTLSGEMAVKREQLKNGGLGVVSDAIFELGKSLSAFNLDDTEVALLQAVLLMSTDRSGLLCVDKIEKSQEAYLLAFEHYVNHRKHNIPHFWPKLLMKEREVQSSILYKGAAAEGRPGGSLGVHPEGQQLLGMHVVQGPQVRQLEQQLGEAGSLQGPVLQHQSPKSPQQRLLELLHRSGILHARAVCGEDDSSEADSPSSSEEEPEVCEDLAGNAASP
Chain of THRB (gene 7068) (P10828 whole entry, looked up, the tested form may be a part): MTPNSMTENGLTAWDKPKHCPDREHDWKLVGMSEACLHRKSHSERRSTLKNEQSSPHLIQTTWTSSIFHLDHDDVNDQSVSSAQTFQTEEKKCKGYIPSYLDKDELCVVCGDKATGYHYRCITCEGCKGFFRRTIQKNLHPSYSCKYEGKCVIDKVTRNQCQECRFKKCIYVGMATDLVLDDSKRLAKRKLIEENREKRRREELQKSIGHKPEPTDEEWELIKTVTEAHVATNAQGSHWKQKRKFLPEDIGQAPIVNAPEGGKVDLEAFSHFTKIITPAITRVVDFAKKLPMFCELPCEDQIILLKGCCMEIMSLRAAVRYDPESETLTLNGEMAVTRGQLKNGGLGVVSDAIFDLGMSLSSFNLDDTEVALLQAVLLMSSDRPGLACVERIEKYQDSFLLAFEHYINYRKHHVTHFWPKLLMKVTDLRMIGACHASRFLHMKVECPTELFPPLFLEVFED

As to `c1ccc(CSCc2ccccc2)cc1`, the result in experiment [1], in experiment [2], in experiment [3], in experiment [4], in [5] and in experiment [6] was inactive.

With `Cc1cc(O)c2c(c1)C(=O)c1cccc(O)c1C2=O`, the outcome in experiment [1], in experiment [2], in experiment [3], in experiment [4], in experiment [5] and in experiment [6] was inactive.

As to `c1ccc2sc(SSc3nc4ccccc4s3)nc2c1`, the result in experiment [1], in experiment [2], in [3], in experiment [4], in [5] and in experiment [6] was inactive.

Turning to `O=C(O)/C=C/c1ccc(Cn2ccnc2)cc1`, the outcome in experiment [1], in experiment [2], in [3], in [4], in experiment [5] and in experiment [6] was inactive.

On to `O=C(O)Cc1nn(Cc2ccc(Br)cc2F)c(=O)c2ccccc12`, for which the outcome in experiment [1], in [2], in experiment [3], in experiment [4], in [5] and in [6] was inactive.

Consider `CCCCNc1ccc(C(=O)OCCN(C)C)cc1`, for which the outcome in experiment [1], in [2], in experiment [3], in experiment [4], in [5] and in [6] was inactive.

Consider `N[C@H](CO)C(=O)O`, for which the result in [1], in experiment [2], in experiment [3], in experiment [4], in experiment [5] and in experiment [6] was inactive.

`CCCc1ccc(C(=O)O)cc1`: the outcome in [1], in [2], in experiment [3], in experiment [4], in experiment [5] and in experiment [6] was inactive.

For the molecule `C/C=C(\C)C=O`, the result in experiment [1], in experiment [2], in experiment [3], in experiment [4], in experiment [5] and in experiment [6] was inactive.

Consider `Cc1cc(C(C)(C)C)cc(C)c1CC1=NCCN1`, for which the result in experiment [1], in experiment [2], in experiment [3], in experiment [4], in experiment [5] and in experiment [6] was inactive.

Take `CCCCOC(=O)/C=C\C(=O)OCCCC`: the outcome in experiment [1], in [2], in [3], in [4], in experiment [5] and in experiment [6] was inactive.

In the case of `CCCCN(CCCC)CCCOC(=O)c1ccc(N)cc1`, the outcome in experiment [1], in experiment [2], in experiment [3], in experiment [4], in experiment [5] and in [6] was inactive.

With `CCCCCCCC(=O)Oc1c(Br)cc(C#N)cc1Br`, the AC50 in experiment [1] is 67.3 µM (active). For the same molecule, the outcome in experiment [2], in experiment [3], in experiment [4] and in [6] was inactive.

As for `O=C1Nc2ccc([N+](=O)[O-])cc2C1=O`, the half-maximal activity concentration (AC50) is 74.4 µM (active) in experiment [1], 85.2 µM (active) in experiment [3], 82.1 µM (active) in experiment [4] and 72.8 µM (active) in experiment [6]. Further, the call in experiment [2] and in [5] was inactive.

Consider `N#Cc1c(F)cccc1F`, for which the result in experiment [1], in [2], in experiment [3], in [4], in experiment [5] and in experiment [6] was inactive.

Regarding `O=C(Nc1ccc(/C=C/c2ccc(NC(=O)c3cc(S(=O)(=O)O)c4cccnc4c3O)cc2S(=O)(=O)O)c(S(=O)(=O)O)c1)c1cc(S(=O)(=O)O)c2cccnc2c1O`, the outcome in experiment [1], in experiment [2], in [3], in experiment [4], in experiment [5] and in experiment [6] was inactive.

As for `CC(=O)OCC1=C(C(=O)O)N2C(=O)[C@@H](NC(=O)Cc3cccs3)[C@H]2SC1`, the result in [1], in experiment [2], in experiment [3], in [4], in [5] and in experiment [6] was inactive.

For the molecule `O=C(NCN1CCOCC1)c1cnccn1`, the result in experiment [1], in experiment [2], in experiment [3], in experiment [4], in [5] and in experiment [6] was inactive.

Regarding `O=C1CC2(CCCC2)CC(=O)N1CCNCC1COc2ccccc2O1` (stereo not given), the result in [1], in experiment [2], in experiment [3], in experiment [4], in experiment [5] and in [6] was inactive.

For `CC(C(=O)O)c1cccc(Oc2ccccc2)c1` (stereo not given), the outcome in [1], in [2], in experiment [3], in experiment [4], in experiment [5] and in experiment [6] was inactive.

With `O=C(O)c1ccncc1`, the result in [1], in experiment [2], in experiment [3], in [4], in experiment [5] and in experiment [6] was inactive.

Turning to `CC(S)C(C)S` (stereo not given), the result in [1], in experiment [2], in experiment [3], in experiment [4], in experiment [5] and in [6] was inactive.

Consider `C[C@]12CCC(=O)C=C1CC[C@@H]1[C@@H]2[C@@H](O)C[C@@]2(C)[C@H]1CC[C@]2(O)C(=O)COP(=O)(O)O`, for which the outcome in [1], in experiment [2], in [3], in experiment [4], in experiment [5] and in experiment [6] was inactive.

On to `CCn1nc(C(=O)O)c(=O)c2cc3c(cc21)OCO3`, for which the outcome in experiment [1], in experiment [2], in experiment [3], in [4], in [5] and in experiment [6] was inactive.

In the case of `CCCOc1ccc2nc(NC(=O)OC)sc2c1`, the half-maximal activity concentration (AC50) in experiment [1] was 0.653 µM (active); in experiment [3], 3.42 µM (active); in experiment [4], 2.75 µM (active); in experiment [6], 1.66 µM (active). The call in [2], in experiment [5], in [7], in experiment [8], in experiment [9] and in experiment [10] was inactive. Besides, the molecule was called inactive in [11].

In the case of `Nc1ncnc2c1ncn2[C@@H]1O[C@H](CO)[C@@H](O)[C@H]1O`, the result in [1], in experiment [2], in [3], in experiment [4], in [5] and in experiment [6] was inactive.

On to `N#Cc1cc2ccccc2c2ccccc12`, for which the outcome in [1], in experiment [2], in experiment [3], in experiment [4] and in [6] was inactive.
